Reference: PubChem BioAssay AID1159580 (chemical genetic matrix, 2015)
Values joined by “and” are separate entries in the source; they are usually repeats but may differ in a detail not shown here. Identical values can stand only once. The whole screen tested about 5,500 compounds, of which about 2,000 (36%) were called active. Not shown: some 18% with an inconclusive outcome. Rule as the data show it: active = normalized growth mostly below about 0.91 (no sharp cut-off); inconclusive = no clear call, values can overlap the other calls; inactive = mostly above about 0.92. This is one part of the list.

Experiment: chemical genetic growth profiling, strain panel (AID 1159580);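 also: tested at 20 µM; growth read once vehicle control cultures reached saturation at 30 °C; 1 = growth at the plate median or of vehicle wells; lower values mean less growth of the strain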
Conditions: growth OD

Measured: normalized growth

CCCCNc1ccc(C(=O)OCCN(C)C)cc1
inactive: S. cerevisiae deletion strains, locus YJR075W, strain HOC1, hits give low values 1.02 | S. cerevisiae deletion strains, locus YKL009W, strain mrt4, hits give low values 1.02 | S. cerevisiae deletion strains, locus YKL068W, hits give low values 1.01 | S. cerevisiae deletion strains, locus YKL085W, strain MDH1 (second series), hits give low values 1.01 | S. cerevisiae deletion strains, locus YKL085W, strain MDH1, hits give low values 1.01 | S. cerevisiae deletion strains, locus YKL160W, strain elf1, hits give low values 1.03 | S. cerevisiae deletion strains, locus YKL190W, strain CNB1, hits give low values 1.01 | S. cerevisiae deletion strains, locus YKR001C, strain vps1, hits give low values 1.01 | S. cerevisiae deletion strains, locus YKR026C, strain gcn3, hits give low values 1.01 | S. cerevisiae deletion strains, locus YKR091W, strain srl3, hits give low values 1.01 | S. cerevisiae deletion strains, locus YLL001W, strain dnm1, hits give low values 1 | S. cerevisiae deletion strains, locus YLL026W, hits give low values 1.01 | S. cerevisiae deletion strains, locus YLL041C, strain sdh2, hits give low values 0.998 | S. cerevisiae deletion strains, locus YLR027C, strain aat2, hits give low values 1.01 | S. cerevisiae deletion strains, locus YLR039C, strain RIC1, hits give low values 1.14 | S. cerevisiae deletion strains, locus YLR058C, strain SHM2, hits give low values 1.01 | S. cerevisiae deletion strains, locus YLR102C, strain apc9, hits give low values 1.02 | S. cerevisiae deletion strains, locus YLR113W, strain HOG1, hits give low values 0.982 | S. cerevisiae deletion strains, locus YLR221C, strain rsa3, hits give low values 0.975 | S. cerevisiae deletion strains, locus YLR258W, strain gsy2, hits give low values 1.02 | S. cerevisiae deletion strains, locus YLR262C, strain YPT6 (second series), hits give low values 1.05 | S. cerevisiae deletion strains, locus YLR262C, strain YPT6, hits give low values 1.13 | S. cerevisiae deletion strains, locus YLR268W, strain sec22, hits give low values 1.04 | S. cerevisiae deletion strains, locus YLR320W, strain mms22, hits give low values 0.988 | S. cerevisiae deletion strains, locus YLR330W, strain CHS5, hits give low values 1 | S. cerevisiae deletion strains, locus YLR342W, strain FKS1 (second series), hits give low values 1 | S. cerevisiae deletion strains, locus YLR342W, strain FKS1, hits give low values 1.02 | S. cerevisiae deletion strains, locus YLR357W, strain rsc2, hits give low values 1.13 | S. cerevisiae deletion strains, locus YLR370C, strain arc18, hits give low values 1.01 | S. cerevisiae deletion strains, locus YLR371W, strain rom2, hits give low values 1.02 | S. cerevisiae deletion strains, locus YLR384C, strain iki3, hits give low values 1.02 | S. cerevisiae deletion strains, locus YLR418C, strain cdc73, hits give low values 1.01 | S. cerevisiae deletion strains, locus YML016C, strain PPZ1, hits give low values 1 | S. cerevisiae deletion strains, locus YML032C, strain rad52, hits give low values 1.02 | S. cerevisiae deletion strains, locus YML120C, strain ndi1, hits give low values 0.995 | S. cerevisiae deletion strains, locus YML124C, strain tub3, hits give low values 1.02 | S. cerevisiae deletion strains, locus YMR058W, strain fet3, hits give low values 1.02 | S. cerevisiae deletion strains, locus YMR078C, strain ctf18, hits give low values 1.02 | S. cerevisiae deletion strains, locus YMR125W, strain sto1, hits give low values 1.05 | S. cerevisiae deletion strains, locus YMR129W, hits give low values 1.01 | S. cerevisiae deletion strains, locus YMR205C, strain PFK2, hits give low values 1.02 | S. cerevisiae deletion strains, locus YMR223W, strain ubp8, hits give low values 1.01 | S. cerevisiae deletion strains, locus YMR231W, strain pep5, hits give low values 1.02 | S. cerevisiae deletion strains, locus YMR307W, strain GAS1, hits give low values 0.943 and 1.02 | S. cerevisiae deletion strains, locus YNL067W, strain RPL9B, hits give low values 1.01 | S. cerevisiae deletion strains, locus YNL071W, strain lat1, hits give low values 1.02 | S. cerevisiae deletion strains, locus YNL128W, strain TEP1, hits give low values 1.02 | S. cerevisiae deletion strains, locus YNL153C, strain GIM3, hits give low values 1 | S. cerevisiae deletion strains, locus YNL175C, strain NOP13, hits give low values 1.01 | S. cerevisiae deletion strains, locus YNL183C, strain NPR1, hits give low values 0.93 | S. cerevisiae deletion strains, locus YNL197C, strain WHI3, hits give low values 0.982 | S. cerevisiae deletion strains, locus YNL209W, strain ssb2, hits give low values 1.02 | S. cerevisiae deletion strains, locus YNL224C, strain SQS1, hits give low values 0.99 | S. cerevisiae deletion strains, locus YNL233W, strain BNI4, hits give low values 1 | S. cerevisiae deletion strains, locus YNL250W, strain rad50, hits give low values 0.998 | S. cerevisiae deletion strains, locus YNL271C, strain bni1, hits give low values 1.01 | S. cerevisiae deletion strains, locus YNL298W, strain CLA4, hits give low values 1.02 | S. cerevisiae deletion strains, locus YNL307C, strain MCK1, hits give low values 1.02 | S. cerevisiae deletion strains, locus YNL322C, strain KRE1 (second series), hits give low values 1.01 | S. cerevisiae deletion strains, locus YNL322C, strain KRE1, hits give low values 1.01 and 1.02 | S. cerevisiae deletion strains, locus YNR049C, strain mso1, hits give low values 1.02 | S. cerevisiae deletion strains, locus YNR052C, strain pop2, hits give low values 1.01 | S. cerevisiae deletion strains, locus YOL006C, strain TOP1, hits give low values 0.943 | S. cerevisiae deletion strains, locus YOL012C, strain htz1 0.973 | S. cerevisiae deletion strains, locus YOL147C, strain pex11, hits give low values 1.02 | S. cerevisiae deletion strains, locus YOR001W, strain rrp6, hits give low values 0.954 | S. cerevisiae deletion strains, locus YOR061W, strain CKA2, hits give low values 1 | S. cerevisiae deletion strains, locus YOR069W, strain VPS5, hits give low values 1.01 | S. cerevisiae deletion strains, locus YOR070C, strain gyp1, hits give low values 1 | S. cerevisiae deletion strains, locus YOR080W, strain dia2, hits give low values 1 | S. cerevisiae deletion strains, locus YOR083W, strain WHI5 (second series), hits give low values 0.999 | S. cerevisiae deletion strains, locus YOR083W, strain WHI5, hits give low values 1.02 | S. cerevisiae deletion strains, locus YOR106W, strain vam3, hits give low values 1.04 | S. cerevisiae deletion strains, locus YOR136W, strain idh2, hits give low values 1.02 | S. cerevisiae deletion strains, locus YOR144C, strain elg1, hits give low values 1.01 | S. cerevisiae deletion strains, locus YOR184W, strain ser1, hits give low values 1.04 | S. cerevisiae deletion strains, locus YOR231W, strain MKK1, hits give low values 0.995 | S. cerevisiae deletion strains, locus YOR265W, strain rbl2, hits give low values 1.02 | S. cerevisiae deletion strains, locus YOR270C, strain vph1, hits give low values 0.988 | S. cerevisiae deletion strains, locus YOR290C, strain snf2, hits give low values 1.06 | S. cerevisiae deletion strains, locus YOR316C, strain cot1, hits give low values 1.02 | S. cerevisiae deletion strains, locus YPL051W, strain arl3, hits give low values 1.03 | S. cerevisiae deletion strains, locus YPL055C, strain LGE1, hits give low values 1.02 | S. cerevisiae deletion strains, locus YPL078C, strain atp4, hits give low values 1.04 | S. cerevisiae deletion strains, locus YPL106C, strain sse1, hits give low values 1.05 | S. cerevisiae deletion strains, locus YPL240C, strain hsp82, hits give low values 0.998 | S. cerevisiae deletion strains, locus YPL241C, strain CIN2, hits give low values 1 | S. cerevisiae deletion strains, locus YPL256C, strain CLN2, hits give low values 0.964 | S. cerevisiae deletion strains, locus YPR119W, strain clb2, hits give low values 1.01 | S. cerevisiae deletion strains, locus YPR141C, strain kar3, hits give low values 1.02 | S. cerevisiae deletion strains, locus YPR163C, strain tif3, hits give low values 1.02 | S. cerevisiae deletion strains, locus YPR167C, strain met16, hits give low values 1.02 | S. cerevisiae deletion strains, strain wtn01, hits give low values 1.04 | S. cerevisiae strains, strain wild type, hits give low values 1
active: S. cerevisiae deletion strains, locus YNL248C, strain rpa49, hits give low values 1.13 [resistant]
